Activity calls are given as the source filed them.
How the values were obtained:
Albumin (Bos taurus) = Albumin (Bos taurus) (UniProt P02769); test: compounds binding labelled BSA control protein – biochemical, small-molecule microarray, Alexa647 label, 635/667 nm fluorescence, artefact control for SMM control protein annotation, profiling panel (AID 1118); details: BSA-A647 binding, fluorescence 635 nm, higher = more signal;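 note: score merges 667 nm emission intensity and signal-to-noise per printed compound spot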
[1] = probe aXIP binding to arrayed compounds – biochemical, NeuroSMM set, 635/667 nm fluorescence, primary screen (AID 1119); details: small-molecule microarray, higher = more signal, called active from +8 up or from −8 down;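 note: probe is the protein aXip251-270 applied at 1 µg/mL to compound-printed slides; binding of probe to printed compounds measured as 667 nm fluorescence plus signal to noise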
[2] = probe aNOTCH3 binding on compound microarray – biochemical, small-molecule microarray, 635/667 nm fluorescence, primary screen (AID 1120); details: higher = more signal;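 note: probe is a biotin-tagged antibody raised against NOTCH3 rather than NOTCH3 protein; score merges spot fluorescence near 667 nm with spot signal to noise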
[3] = probe aNOTCH2 binding on compound microarray – biochemical, small-molecule microarray, 635/667 nm fluorescence, primary screen (AID 1121); details: higher = more signal;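 note: score merges feature fluorescence read at 667 nm with its signal to noise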
[4] = biological target: Carbonic anhydrase 2 (Homo sapiens) (UniProt P00918); test: compounds binding carbonic anhydrase 2 – biochemical, small-molecule microarray, Alexa647-labelled CAII, profiling panel (AID 1122); details: CAII-A647 binding fluorescence, higher = more signal
[5] = COS7 lysate on small-molecule microarray, probe aHis, 635 nm (AID 1123); details: COS7 cell lysate, fluorescence, higher = more signal;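 note: z-score combines 667nm fluorescence intensity with signal-to-noise per printed compound spot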
[6] = probe aLAP1 signal on lysate-treated microarray – cell lysate, small-molecule microarray, COS7 lysate, primary screen (AID 1124); details: probe aLAP1, fluorescence, higher = more signal;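 note: lysate comes from COS7 cells expressing LAP1 and is applied at 0.3 µg/mL; score merges spot fluorescence near 667 nm with signal-to-noise over triplicate slides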
Sam68 (KHDRBS1) = test: compounds binding KHDRBS1 protein – biochemical, small-molecule microarray, 635 nm fluorescence, primary screen (AID 1125); details: higher = more signal;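 note: score merges 667 nm channel intensity with signal to noise over triplicate slides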
[7] = tested on: Chordin-like protein 2 (CHRDL2); test: compounds binding chordin-like 2 – biochemical, small-molecule microarray, 635 nm fluorescence, primary screen (AID 1126); details: fluorescence 635 nm, higher = more signal;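 note: printed compound slides probed with Chrdl2 protein at 4 µg/mL for 1 h at 4 C; score merges 667 nm emission intensity with signal to noise over three replicate slides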
[8] = biological target: Concanavalin-A (Canavalia ensiformis) (UniProt P02866); test: compounds binding concanavalin A lectin – biochemical, small-molecule microarray, Alexa647 label, 635 nm, artefact control for SMM control protein annotation, primary screen (AID 1127); details: ConA-A647 binding fluorescence, higher = more signal;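 note: z combines 667 nm emission intensity with signal-to-noise across three replicate slides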
[9] = compounds binding Alexa647 anti-His antibody – biochemical, small-molecule microarray, 635 nm fluorescence, artefact control for SMM control protein annotation, primary screen (AID 1128); details: higher = more signal;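 note: score merges feature fluorescence with signal-to-noise for each printed compound spot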
[10] = tested on: Human papillomavirus type 1a E7 protein (residues 1-88); test: HPV1a E7 small-molecule binders, primary screen, biochemical, small-molecule microarray, residues 1-88, 635 nm (AID 1129); details: small-molecule microarray binding, fluorescence 635 nm; higher = more signal
[11] = biological target: Focal adhesion kinase 1 (Homo sapiens) (UniProt Q05397); test: PTK2 protein binding on printed compound slides – biochemical, small-molecule microarray, 635/667 nm fluorescence, BSA, DTT, primary screen (AID 1130); details: 635 nm fluorescence, higher = more signal;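 note: composite of spot emission at 667 nm and signal to noise over triplicate slides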
[12] = tested on: Fibrinogen (Alexa647-labelled); test: Alexa647-fibrinogen binding to printed small molecules – biochemical, small-molecule microarray, 635/667 nm fluorescence, artefact control for SMM control-protein annotation, profiling panel (AID 1131); details: fibrinogen-A647 binding fluorescence, higher = more signal;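 note: z-score merges 667 nm fluorescence with per-spot signal-to-noise over triplicate slides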
[13] = biological target: Follistatin (Homo sapiens) (UniProt P19883); test: FST protein binding to printed compounds – biochemical, small-molecule microarray, 635/667 nm fluorescence, primary screen (AID 1132); details: 635 nm fluorescence, higher = more signal
[14] = biological target: Fibroblast growth factor 2 (Homo sapiens) (UniProt P09038); test: basic fibroblast growth factor binding to printed compounds – biochemical, small-molecule microarray, 635/667 nm fluorescence, primary screen (AID 1133); details: FGF2, fluorescence 635/667, higher = more signal
[15] = JC-1 mitochondrial potential readout, lung cancer cells – cell-based, A549, JC-1 fluorescence, basal, 24 h, 100 nL, profiling panel (AID 1138); details: higher = more signal;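 note: A549 lung adenocarcinoma cells under basal conditions with no added stimulus; test concentration not given here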
Lefty1 = Lefty1 protein binding to printed compounds – biochemical, small-molecule microarray, 635/667 nm fluorescence, primary screen (AID 1139); details: fluorescence 635/667, higher = more signal
[16] = tested on: wheat germ agglutinin (Triticum aestivum), Alexa647-labelled; test: Alexa647-WGA lectin binding to printed small molecules – biochemical, small-molecule microarray, 635/667 nm fluorescence, artefact control for SMM control-protein annotation, profiling panel (AID 1140); details: WGA-A647 binding, 635 nm fluorescence, higher = more signal;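 note: score merges 667 nm feature emission with signal to noise over triplicate slides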
[17] = biological target: Luciferin 4-monooxygenase (Photinus pyralis) (UniProt P08659); test: inhibition of purified Photinus pyralis luciferase – biochemical, luminescence, purified enzyme, 2006 set, primary screen (AID 1141); details: purified firefly luciferase, SteadyGlo luminescence, 30 min; higher = more signal, called active from +8 up or from −8 down;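 note: cell-free assay with purified firefly luciferase at 100 ng per well in PBS; test concentration not given here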
Luciferin 4-monooxygenase (Photinus pyralis), sequence (P08659 whole entry, looked up): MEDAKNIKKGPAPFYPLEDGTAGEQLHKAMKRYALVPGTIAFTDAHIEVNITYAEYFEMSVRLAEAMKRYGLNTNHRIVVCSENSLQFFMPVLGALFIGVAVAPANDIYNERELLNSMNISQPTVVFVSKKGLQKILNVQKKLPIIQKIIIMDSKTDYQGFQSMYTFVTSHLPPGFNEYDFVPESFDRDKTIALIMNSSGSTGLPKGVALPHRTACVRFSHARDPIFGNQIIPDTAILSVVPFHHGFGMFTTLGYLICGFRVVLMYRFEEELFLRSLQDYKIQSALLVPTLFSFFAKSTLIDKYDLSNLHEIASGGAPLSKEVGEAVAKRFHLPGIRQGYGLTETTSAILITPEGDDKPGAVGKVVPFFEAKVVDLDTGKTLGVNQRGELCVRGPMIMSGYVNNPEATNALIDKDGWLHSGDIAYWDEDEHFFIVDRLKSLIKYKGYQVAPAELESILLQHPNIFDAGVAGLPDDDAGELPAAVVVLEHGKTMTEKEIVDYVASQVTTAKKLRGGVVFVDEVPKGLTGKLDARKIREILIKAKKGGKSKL

Concanavalin-A (Canavalia ensiformis), sequence (P02866 whole entry, looked up): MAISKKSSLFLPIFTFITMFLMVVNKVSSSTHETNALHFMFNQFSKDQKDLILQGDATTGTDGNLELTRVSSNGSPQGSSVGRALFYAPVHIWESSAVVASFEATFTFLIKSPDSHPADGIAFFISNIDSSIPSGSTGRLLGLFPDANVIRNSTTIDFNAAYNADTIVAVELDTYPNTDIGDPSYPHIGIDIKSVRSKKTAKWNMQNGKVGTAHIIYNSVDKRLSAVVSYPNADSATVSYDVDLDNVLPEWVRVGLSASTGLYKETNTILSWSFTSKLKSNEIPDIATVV
Albumin (Bos taurus), sequence (P02769 whole entry, looked up): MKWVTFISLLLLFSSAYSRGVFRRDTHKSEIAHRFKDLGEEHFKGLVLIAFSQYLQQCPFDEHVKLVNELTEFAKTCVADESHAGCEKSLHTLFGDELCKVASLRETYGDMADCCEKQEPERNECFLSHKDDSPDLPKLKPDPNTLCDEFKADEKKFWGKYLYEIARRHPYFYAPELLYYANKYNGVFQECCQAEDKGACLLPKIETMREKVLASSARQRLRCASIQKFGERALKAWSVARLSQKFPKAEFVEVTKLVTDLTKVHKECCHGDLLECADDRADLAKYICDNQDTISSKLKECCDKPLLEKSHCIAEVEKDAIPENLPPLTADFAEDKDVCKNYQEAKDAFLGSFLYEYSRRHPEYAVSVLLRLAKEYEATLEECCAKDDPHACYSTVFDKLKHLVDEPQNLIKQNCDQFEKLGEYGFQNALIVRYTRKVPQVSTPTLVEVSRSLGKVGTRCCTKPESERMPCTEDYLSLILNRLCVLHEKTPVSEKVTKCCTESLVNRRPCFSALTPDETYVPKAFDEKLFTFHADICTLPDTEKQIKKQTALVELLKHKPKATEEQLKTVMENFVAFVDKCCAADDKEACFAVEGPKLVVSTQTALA
Follistatin (Homo sapiens), sequence (P19883 whole entry, looked up): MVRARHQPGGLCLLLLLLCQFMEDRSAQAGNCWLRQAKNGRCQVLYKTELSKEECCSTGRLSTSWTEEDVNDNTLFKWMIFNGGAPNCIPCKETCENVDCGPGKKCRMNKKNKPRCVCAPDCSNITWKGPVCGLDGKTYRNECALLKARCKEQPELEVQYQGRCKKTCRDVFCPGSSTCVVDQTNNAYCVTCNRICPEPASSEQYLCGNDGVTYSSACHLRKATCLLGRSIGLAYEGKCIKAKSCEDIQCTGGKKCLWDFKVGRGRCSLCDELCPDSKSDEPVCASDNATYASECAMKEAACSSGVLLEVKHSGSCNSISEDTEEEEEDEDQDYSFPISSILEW
Fibroblast growth factor 2 (Homo sapiens), sequence (P09038 whole entry, looked up): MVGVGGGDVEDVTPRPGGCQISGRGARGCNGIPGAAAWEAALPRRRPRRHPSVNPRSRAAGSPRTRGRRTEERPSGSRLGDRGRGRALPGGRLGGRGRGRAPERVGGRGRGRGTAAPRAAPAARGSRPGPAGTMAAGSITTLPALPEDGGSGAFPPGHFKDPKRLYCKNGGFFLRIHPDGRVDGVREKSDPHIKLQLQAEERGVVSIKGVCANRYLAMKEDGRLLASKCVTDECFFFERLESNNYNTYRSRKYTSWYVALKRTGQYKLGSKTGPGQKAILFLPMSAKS
Focal adhesion kinase 1 (Homo sapiens), sequence (Q05397 whole entry, looked up): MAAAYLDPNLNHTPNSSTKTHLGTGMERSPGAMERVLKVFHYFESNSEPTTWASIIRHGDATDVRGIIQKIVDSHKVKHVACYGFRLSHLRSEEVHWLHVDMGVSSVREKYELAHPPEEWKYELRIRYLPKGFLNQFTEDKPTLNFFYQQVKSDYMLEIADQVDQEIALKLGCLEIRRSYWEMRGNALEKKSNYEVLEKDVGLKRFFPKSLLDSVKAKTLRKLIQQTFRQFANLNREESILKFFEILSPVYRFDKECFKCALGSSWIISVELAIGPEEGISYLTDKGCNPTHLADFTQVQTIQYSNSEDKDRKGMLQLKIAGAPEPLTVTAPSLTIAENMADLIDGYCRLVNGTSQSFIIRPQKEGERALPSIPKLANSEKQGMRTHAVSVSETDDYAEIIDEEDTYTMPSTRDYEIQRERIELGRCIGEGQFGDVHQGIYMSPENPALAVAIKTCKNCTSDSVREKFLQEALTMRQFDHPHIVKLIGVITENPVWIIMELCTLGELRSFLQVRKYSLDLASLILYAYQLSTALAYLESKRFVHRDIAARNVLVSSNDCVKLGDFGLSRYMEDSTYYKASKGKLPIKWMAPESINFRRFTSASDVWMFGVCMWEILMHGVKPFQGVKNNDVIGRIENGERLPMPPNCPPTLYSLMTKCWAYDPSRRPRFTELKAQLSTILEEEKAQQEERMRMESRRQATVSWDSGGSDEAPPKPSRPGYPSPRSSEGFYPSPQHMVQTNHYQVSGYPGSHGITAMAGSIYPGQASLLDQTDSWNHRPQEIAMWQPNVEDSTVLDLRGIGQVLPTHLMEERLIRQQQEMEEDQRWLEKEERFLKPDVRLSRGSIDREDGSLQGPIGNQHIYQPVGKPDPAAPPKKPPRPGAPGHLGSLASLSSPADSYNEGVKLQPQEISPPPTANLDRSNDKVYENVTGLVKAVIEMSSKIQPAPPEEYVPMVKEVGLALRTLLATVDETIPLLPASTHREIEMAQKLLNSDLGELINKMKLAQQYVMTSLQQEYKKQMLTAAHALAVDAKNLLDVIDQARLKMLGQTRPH

| SMILES | composite z-score (Albumin (Bos taurus)) | composite Z-score [1] | composite z-score [2] | composite z-score [3] | composite z-score [4] | composite z-score [5] | composite z-score [6] | composite z-score (Sam68 (KHDRBS1)) | composite z-score [7] | composite z-score [8] | composite z-score [9] | composite z-score [10] | composite z-score [11] | composite z-score [12] | composite z-score [13] | composite z-score [14] | z-score [15] | composite z-score (Lefty1) | composite z-score [16] | z-score [17] |
| --- | --- | --- | --- | --- | --- | --- | --- | --- | --- | --- | --- | --- | --- | --- | --- | --- | --- | --- | --- | --- |
| [N-]=[N+]=Nc1ccccc1[C@@H]1OC(c2ccc(OCCCO)cc2)=N[C@]1(Cc1ccccc1)C(=O)N1CCOCC1 | 0.309 | -0.174 (inactive) | 0.619 | 0.0117 | 0.312 | 2.23 | 0.115 | 1.31 | 0.0383 | 1.09 | 2.31 | 1.19 | 0.142 | 0.862 | 1.26 | 0.749 | 1.53 | 0.0367 | 0.923 | -5.98 (inactive) |
| COC(=O)C(CC#Cc1ccc2c(c1)[C@]1(C(=O)N2)[C@H](C(=O)Nc2nc3ccccc3s2)[C@H]2C(=O)O[C@H](c3ccccc3)[C@H](c3ccccc3)N2[C@@H]1c1ccccc1OCCO)C(=O)OC | 0.987 | -0.323 (inactive) | 0.116 | -0.0859 | 0.663 | 1.69 | 0.636 | 1.3 | -0.154 | 1.14 | 1.41 | 1.24 | 1.04 | 0.964 | 0.931 | 0.452 | -2.25 | 0.625 | 1.29 | -0.293 (inactive) |
| COC(=O)[C@]1(CCC(=O)OC(C)(C)C)N=C(c2ccc(OCCCO)cc2)O[C@@H]1c1ccccc1CN=[N+]=[N-] | -0.325 | -1.26 (inactive) | -0.0284 | 0.0059 | 0.675 | 1.72 | -0.46 | 0.866 | -1.04 | 0.779 | 0.0121 | 1.06 | 0.348 | 0.666 | 1.13 | 0.283 | -0.208 | -0.477 | 0.095 | -0.76 (inactive) |
| COc1ccc(-c2cc3c(c(-c4ccc(Oc5ccccc5)cc4)n2)[Si](C(C)C)(C(C)C)OC3)cn1 | -0.344 | -0.108 (inactive) | -0.0311 | -0.132 | -0.163 | 0.0687 | -0.232 | -0.0667 | -0.0581 | 0.478 | 0.0674 | -0.221 | 0.158 | -0.424 | 0.525 | -0.224 | -0.0734 | 0.278 | -0.12 | 0.223 (inactive) |
| O=C1[C@@]23C=C(Br)[C@H](C[C@@H]2CCOC3)[C@@]12CO2 | -0.169 | -0.775 (inactive) | 0.146 | -0.162 | -0.0433 | -0.128 | 0.522 | 0.166 | 0.518 | 0.311 | 0.477 | 0.235 | -0.176 | 0.332 | 0.327 | 0.469 | 1.23 | 0.406 | 0.128 | -0.54 (inactive) |
| C=C(CCCC)/C(=C/C[C@H](OC(C)=O)c1ccccc1OCCO)c1cc(C(=O)OC)ccc1OC | 0.0908 | 0.0578 (inactive) | -0.141 | -0.117 | 0.767 | 0.0095 | 0.095 | 0.287 | -0.193 | -0.701 | -0.33 | 0.0376 | -0.0155 | -0.438 | 0.0341 | -0.196 | 1.39 | 0.0742 | -0.4 | -0.687 (inactive) |
| C=CCNC(=O)[C@H]1[C@@H]2C(=O)O[C@@H](c3ccccc3)[C@@H](c3ccccc3)N2[C@@H](c2ccccc2OCCO)[C@]12C(=O)Nc1ccc(C#CCCO)cc12 | -0.066 | 0.313 (inactive) | -0.214 | -0.137 | 0.423 | 1.06 | 0.0894 | -0.0891 | -0.0022 | 0.801 | 1.12 | -0.231 | 0.191 | -0.205 | 0.0804 | 2.05 | 0.582 | -0.376 | -0.0387 | -0.412 (inactive) |
| CN(C)CCCCCCNC(=O)[C@@H]1C[C@@H]2C(=O)N[C@@H](Cc3ccccc3)C(=O)N2[C@@H]1c1ccc(O)cc1 | -0.0568 | 0.675 (inactive) | 0.299 | -0.0276 | 0.425 | 1.58 | -0.453 | 1.31 | 1.41 | 1.21 | 2.45 | 1.23 | 0.303 | 0.493 | 1.44 | 1.63 | -1.06 | 1.67 | 0.715 | 0.205 (inactive) |

From PubChem BioAssay
